Shown are actives, neighbours in structure and some others; about 2.5% of the full set was active somewhere.
HSF-1 act: increases HSF-1 driven luciferase reporter signal; NIH3T3-HGL HSF-1 luciferase reporter, MG132, 8 h; 100% = twice DMSO control signal; activation, % at 9 µM; 300,000 tested, 1.7% active; AID 504408;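 active = mean replicate activation of at least 50% with a set share of replicates each reaching 50%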;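 also: 0% = median of the neutral control wells and 100% = twice that signal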
aDG glyco up: increases alpha dystroglycan glycosylation | Pro5-aDG cells, alpha-DG glycosylation AlphaScreen (IIH6); 0% Pro5, 100% B10-LARGE cell signal | activation, % at 10 µM | 360,000 tested, 0.22% active | AID 624168;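 active = activation of at least 8% versus controls, or a plate z-score of at least 8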;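 also: Pro5 are CHO cells carrying HIG-tagged alpha-DG that lacks glycosylation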
NPR1 activator: GC-A (human) enzyme activation | 370,000 tested, 0.14% active | P16066 | HEK293 GC-A cells, cGMP TR-FRET, EC30 ANP; 0% at EC30 ANP, 100% saturating ANP | activation, % at 10 µM; in the data active = activation above about 40%
HSF1 inhib: HSF1 inhibition; NIH3T3-HGL HSE-luciferase, MG132-induced, luminescence 8 h; hits give low values; activity change, negative = inhibition, % at 7.5 µM (by protocol); 300,000 tested, 0.77% active; AID 2098;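 active = more than half of replicate wells show activity change below -50%, luminescence cut by over half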;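 also: luciferase reports HSF-1 transcriptional activity via heat shock element; 0% = median of DMSO wells and -100% = zero luminescence signal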
GC-B act: GC-B (human) receptor activation. HEK293-GC-B cells, CNP EC30, cGMP TR-FRET; 0% at EC30 CNP, 100% saturating CNP. P20594. activation, % at 10 µM. 370,000 tested, 0.11% active;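 active = activation at 10 µM reaching about 35% in either raw or pattern-adjusted values, limit read from the data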
Dyrk1A ADPGlo: Dyrk1A (rat) kinase inhibition | ADP-Glo luminescence, NFATc1 peptide | AID 504441 | Q63470 | inhibition, % at 12.5 µM | 310,000 tested, 0.43% active; in the data active = inhibition above about 50%;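 also: plate controls were vehicle with enzyme for no effect and no enzyme for full effect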
* marks the source's active call; other numbers are inactive results; x = no result given.

SMILES | HSF-1 act | aDG glyco up | NPR1 activator | HSF1 inhib | GC-B act | Dyrk1A ADPGlo
Cc1c(C(=S)Nc2ccccc2)cnn1-c1ccccc1 | 62* | 0 | 1 | 21 | 13 | 0
CCc1ccc(N2CC(C(=O)N/N=C/c3ccccc3OC)CC2=O)cc1 (stereo unspecified) | -7 | 0 | 7 | -1 | -10 | -3
O=c1cc(NCCO)c2ccccc2o1 | 6 | 0 | 0 | 0 | 5 | 33
CCCCCC[n+]1c(-c2ccccc2)csc1Nc1ccccc1 | 63* | 0 | -1 | 22 | 0 | -7
Cc1cc(NC(=O)c2ccno2)no1 | 25 | 0 | 1 | 2 | -8 | 1
CC(C)(C)C(O)/C=C/c1ccc2c(c1)OCO2 (stereo unspecified) | 25 | x | x | 10 | x | x
COc1ccc(-n2c(=S)[nH]c3cc(C(=O)Nc4ccc(F)cc4)ccc3c2=O)c(OC)c1 | 87* | 0 | 6 | 68 | -1 | -1
COc1cccc(CN(C)CC(=O)Nc2ccccc2C(=O)NC2CC2)c1 | x | 0 | 2 | x | -1 | x
O=C(Nc1ccc2c(c1)CCC2)c1ccccc1Br | 54* | 0 | 4 | 22 | 1 | 0
COc1ccc(C(=O)N/N=C/c2ccccc2OC(=O)c2ccccc2)cc1 | 10 | 0 | 1 | 0 | 2 | 2
COC(=O)c1ccc(CSC2=NC[C@@H]3[C@@H]4C(=O)N(C)C(=O)[C@@H]4[C@](C)(C(=O)OC)N23)cc1 | x | 0 | 2 | x | -3 | 5
COc1cccc(C(=O)NC(c2ccccc2)C2CCCC2)c1 (stereo unspecified) | 69* | 0 | -6 | 31 | -4 | -6
COc1ccccc1N1CCN(C(=S)Nc2ccccc2)CC1 | -23 | 0 | 4 | -20 | 2 | 11
COc1ccc(C(=O)N2CCN(C(=O)CC(C)C)CC2)cc1OC | 10 | 0 | 1 | 5 | 5 | 10
CCc1ccc(N2CC(C(=O)N/N=C/c3cc([N+](=O)[O-])ccc3O)CC2=O)cc1 (stereo unspecified) | -58 | 1 | -7 | -55* | -8 | 0
O=C(/C=C/c1ccccc1)Nc1cccc(C(=O)NCCc2ccccc2)c1 | x | 0 | 0 | x | -3 | 7
CCOC(=O)c1cnn(-c2ccccc2)c1-n1cccc1 | -77 | 0 | 0 | -74* | 2 | -67
Cc1ccc(S(=O)CCNC(=O)Cc2ccccc2)cc1 (stereo unspecified) | 2 | 0 | 1 | -8 | 4 | -6
CCCOP(=O)(OCCC)c1nc(-c2ccccc2)oc1NCc1ccccc1 | 9 | 0 | -14 | 3 | -9 | 3
Cc1nn(-c2ccccc2)c(C)c1/C=N\NC(=O)CSc1nc2ccccc2n1Cc1ccc(Cl)cc1 | x | x | -2 | x | -6 | x
N=c1sccn1CC(=O)Nc1cc(Cl)ccc1Oc1ccccc1 | 79* | 3 | x | 49 | x | -4
C/C=C(/C)C(=O)O[C@@H]1c2cc(OC)c(OC)c(OC)c2-c2c(cc3c(c2OC)OCO3)C[C@H](C)[C@]1(C)O | -2 | 0 | -20 | 6 | -20 | 1
CC(=O)/C(=N\Nc1ccc(Cl)cc1)Sc1nnc(-c2ccccc2)n1-c1ccccc1 | -62 | 0 | -6 | -55* | 1 | 5
Cc1cc(C)c(CN2CCN(C(=O)Cn3cnc4c(NCc5ccccc5)ncnc43)CC2)c(C)c1 | x | 1 | 2 | x | -2 | x
Cc1ccccc1-c1cn(-c2ccccc2)c(=S)[nH]1 | 25 | 0 | -1 | 6 | -1 | -1
SMILES | HSF-1 act | aDG glyco up | NPR1 activator | HSF1 inhib | GC-B act | Dyrk1A ADPGlo
CCN1CCN(c2cc(C)c3cc(NC(=O)c4ccc(OC)c(OC)c4)ccc3n2)CC1 | 8 | 0 | -6 | 3 | 47* | -4
O=S(=O)(Nc1nc2ccccc2nc1N1CCc2ccccc2C1)c1ccc(Cl)cc1 | 57* | 0 | -4 | 20 | 3 | 4
COCCn1c(C)cc(C(=O)CSc2nnc(C)s2)c1C | -62 | 0 | -2 | -56* | 3 | 2
CCC1CCCCN1Cc1nc2c(c(=O)n(C)c(=O)n2C)n1CC(C)C (stereo unspecified) | 4 | 0 | -1 | -6 | 1 | 0
CC(=O)c1cn(CC(=O)Nc2ccccc2C)c2ccccc12 | -83 | 2 | 1 | -80* | 3 | 2
COc1ccc(C2N(C(C)=O)CCCN2S(=O)(=O)c2ccc(C)cc2)cc1 (stereo unspecified) | -1 | 0 | -6 | 3 | -5 | 5
O=C(CN(Cc1ccccc1Cl)S(=O)(=O)c1ccc(Cl)cc1)N/N=C/c1ccc(C(=O)O)cc1 | -89 | 0 | 2 | -86* | 0 | 3
CCn1c(-c2cc(-c3ccccc3)sc2N)n[nH]c1=S | 64* | 0 | 4 | 29 | -6 | 8
CCN(c1ccccc1)S(=O)(=O)c1ccc(Cl)c(NC(=O)CSc2nnc(C)s2)c1 | -73 | 0 | 4 | -66* | 0 | 6
Cc1cc(C(=O)c2ccc(C(C)(C)C)cc2)c(NC(=O)CCl)s1 | 94* | 0 | 0 | 44 | 2 | 1
Oc1cccc(/C=C/c2ccc3cccc(O)c3n2)c1 | -26 | 0 | 1 | -15 | -3 | -2
COC(=O)Cc1c(C)c2ccc(OC(=O)c3ccccc3)cc2oc1=O | 61* | 0 | -12 | 27 | -4 | 0
Cc1cc(C)c(S(=O)(=O)c2ccccc2C(=O)O)c(C)c1 | 54* | 0 | 3 | 6 | 3 | -8
Cc1cccn2c(=O)nc(SCC(=O)N3N=C(c4cccs4)CC3c3ccc(F)cc3)nc12 (stereo unspecified) | 95* | 0 | 1 | 50 | -1 | 5
O=C(Cc1ccc(Cl)cc1)N1CCc2ccccc2C1 | 59* | 0 | -11 | 45 | -14 | 3
CCOc1cc(/C=C(\C#N)c2[nH]nc(N)c2C#N)ccc1O | -15 | 0 | 3 | -3 | -4 | -3
CC(=O)c1sc(NC(=O)c2ccc(C(C)(C)C)cc2)nc1C | -13 | 0 | -5 | -15 | -5 | x
Cc1ccc(-n2c(SCC(=O)Nc3cc(S(=O)(=O)N4CCOCC4)ccc3Cl)nc3ccccc3c2=O)cc1 | 73* | 0 | 2 | 29 | 9 | -1
Nc1nc(=S)c2ncn(C3CCCCC3)c2[nH]1 | x | 0 | 27 | x | 28 | -7
O=C(NCCC(=O)N1CCN(c2cccc(Cl)c2)CC1)c1ccc(Br)cc1 | x | 0 | -11 | x | -13 | -1
O=C1NC(c2ccccc2)=NC1(NS(=O)(=O)c1ccccc1)C(F)(F)F (stereo unspecified) | 7 | 0 | 4 | -6 | -1 | 3
CCC(=O)NC(=S)Nc1ccc(S(=O)(=O)NC(C)C)cc1 | 13 | 0 | -2 | 1 | -1 | 3
O=[N+]([O-])c1ccc(/C=[N+](\[O-])[C@@H]2CCCC[C@@H]2/[N+]([O-])=C/c2ccc([N+](=O)[O-])o2)o1 | 71* | 0 | -4 | 50 | 1 | 3
O=C(Nc1nc2ccccc2[nH]1)c1cccs1 | 55* | 0 | 3 | 38 | -2 | 9
